# Compounds without any hit were thinned out: in the full panel of roughly 83,000, 20% have a hit.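 Plates (96-well) were seeded with cells, treated with compound at one concentration, and incubated for 48 hours before percent growth was determined.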 Active and inactive are the calls of the source. Rule for the calls: active = growth percent below 10; inactive = the rest.
# Test system: HL-60(TB) leukemia
# Assay: NCI-60 one-dose screen, 48 h (100 = growth as untreated, 0 = no growth, -100 = all killed)
# Conditions: 10 µM unless noted
row,Structure (SMILES),growth
1,N#CC1c2ccccc2-c2ccccc2N1C(=O)c1ccccc1 (stereo not given),21.6% (inactive)
2,CCN(CC)CCOC(=O)Nc1c(C(C)C)cccc1C(C)C,101% (inactive)
3,C[C@@H]1C=C2C(=O)O[C@@H]3CC[C@H](C1)[C@]23O,72.4% (inactive)
4,O=c1ccn(C2CCCO2)c(=O)[nH]1 (stereo not given),111% (inactive)
5,N#C/C(=C\c1ccc(-c2ccc(Cl)c(Cl)c2)o1)c1nc(-c2ccco2)cs1,103% (inactive)
6,NC1(N)C=CC2=C(C=C1)C1(N)C3=C(C=CC(N)(N)C=C3)N2C2(N)C3=C(C=CC(N)(N)C=C3)N1C1=C2C=CC(N)(N)C=C1,-2.73% (active)
7,O=C(NS(=O)(=O)c1ccc2ccccc2c1)n1cc(-c2ccncc2)c(-c2ccc(Cl)c(O)c2)n1,43.3% (inactive)
8,C#CCNC(=O)c1cccc2c1cc(C)n2-c1nc2c(c(NCc3ccccc3)n1)CCCC2,0.47% (active)
9,CCCCCN1C(=O)/C(=c2\sc3n(c2=O)C2C(NN=3)N(CC)C(=O)N2CC)c2ccccc21 (stereo not given),-56.6% (active)
10,C=C(C)[C@@H]1CC[C@]2(C(=O)n3ccnc3)CC[C@]3(C)[C@H](CC[C@@H]4[C@@]5(C)CCCNC(C)(C)[C@@H]5CC[C@]43C)[C@@H]12,-56.2% (active)
11,O=C(CO[N+](=O)[O-])Nc1ccc(C(=O)/C=C/c2ccc3c(c2)OCO3)cc1,73.7% (inactive)
12,N#CC1=C(N)Oc2c(c(=O)[nH]c3ccc(Cl)cc23)C12C(=O)c1ccccc1C2=O,99.8% (inactive)
13,COc1cc2c(c(OC)c1O)C(=O)C(OC)C(c1ccc(O)c(O)c1)O2 (stereo not given),-28.6% (active)
14,N=C1c2nc3n(c2C(=O)c2nc4n(c21)CCCC4)CCCC3,96.3% (inactive)
15,CCOC(=O)/C(=C/c1ccc([N+](=O)[O-])cc1)C(=O)c1ccccc1,-20.8% (active)
16,Cc1ccc(NC(=O)c2sc3nc(C)c(Br)c(C)c3c2N)cc1,95.2% (inactive)
17,COc1ccccc1NC(=O)C1=C(C)NC(C)=C(C(=O)Nc2ccccc2OC)C1c1cccc([N+](=O)[O-])c1,66.7% (inactive)
18,Fc1ccc(-c2nnc(N3CCOCC3)c3ccccc23)cc1,264% (inactive)
19,CN(C)CC(C)(CN(C)C)C(=O)/C=C/c1c(Cl)cccc1Cl,-5.28% (active)
20,CCOC(=O)C1=NN(c2ccccc2)C(=O)/C1=C\N1C(=O)/C(=C/c2cccc(O)c2)SC1=S,93.2% (inactive)

row,Structure (SMILES),growth
1,CCOC(=O)C1(N)CCCCC1,110% (inactive)
2,S=c1ccnc[nH]1,59.3% (inactive)
3,Nc1ncnc2c1N=C(c1ccc(Cl)cc1)CC(c1cccc(Nc3ccnc4cc(Cl)ccc34)c1)N2 (stereo not given),55.3% (inactive)
4,O=C(/C=C\c1ccco1)/C=C/c1ccco1,106% (inactive)
5,C=C(CNCCc1ccc(O)cc1)[C@@H]1CC[C@]2(COC3CCCCO3)CC[C@]3(C)[C@H](CC[C@@H]4[C@@]5(C)CCC(NCCO)C(C)(C)[C@@H]5CC[C@]43C)[C@@H]12 (stereo not given in full),-59.5% (active)
6,COc1ccc2c(c1)NC(=O)CN2c1nc(C)nc2ccccc12,-6.18% (active)
7,CC1(n2nnnc2N2CCCN(c3ncccc3N)CC2)CCC1,102% (inactive)
8,CC(=O)Oc1c(Cl)cccc1-c1ccccc1,99.6% (inactive)
9,CSc1[nH]c(=O)ncc1F,106% (inactive)
10,O=C(Nc1ccccc1)P(=O)(O)c1ccccc1,92.2% (inactive)
11,O=C1c2cccc3cccc(c23)C(=O)N1CCCCCN1CCN(CCCCCOc2ccc(-c3nc4ccc(N5CCOCC5)cc4[nH]3)cc2)CC1,3.01% (active)
12,O=c1c2c(c3ccccc3n1-c1ccccc1)NC(=S)NC2c1ccc(Cl)cc1 (stereo not given),22.1% (inactive)
13,COc1cc2c(cc1OCCCOc1cc3c(cc1OC)C(=O)N1CCC[C@H]1C=N3)C=CC(C)(C)O2,102% (inactive)
14,N#Cc1c(-c2ccccn2)[nH]c(=S)[nH]c1=O,94.9% (inactive)
15,CCC/C(=N\NC(N)=O)C(OC)OC,86.5% (inactive)
16,O=C1c2[nH]cc(CN[C@@H]3CCCN3)c2C(=O)c2c1c(O)c1ccccc1c2O,-73% (active)
17,CCCCCCCCCCCCN1C(C)=CS/C1=C\C=C\c1scc(C)[n+]1CCCCCCCCCCCC,-32.3% (active)
18,CNC(=O)c1cc(Oc2ccc(NC(=O)Nc3cc(C(C)(C)C)nn3-c3ccc4ncccc4c3)c(F)c2)ccn1,-43.2% (active)
19,CSc1nc(C)c([N+](=O)[O-])c(N)n1,90.2% (inactive)
20,COc1ccc2[nH]c(C(=O)N3CCN(C(=O)OCc4ccc5c(Cl)cc(Cl)c(O)c5n4)CC3)cc2c1,-45% (active)
